This is a sample that favours compounds with a hit; in the whole collection about 10% have one here.
HEK293 tox – Cytotoxic Profiling in HEK 293 Cell Line of Diverse Libraries Using Quantitative High-Throughput Screening | HEK 293 viability, ATP luminescence (CellTiter-Glo), 48-72 h | Potency, µM (titrated, usually from 115 µM), for the others: at the highest dose activity change, negative = cytotoxicity, most hits filed as inhibitors | actives 6.6% (n = 94,000); note: nearly all actives have a fitted effect of over 60% in size
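HEK 293 cells seeded at 250 cells/well were exposed to compound for 48 or 72 hr at 37 degree Celsius. Viability taken as ATP content by CellTiter-Glo luminescence.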
Luciferase inh – Firefly luciferase inhibition profiling of diverse chemical library using quantitative high-throughput screening; AID 1347043, 2019; purified P. pyralis luciferase, luminescence, biochemical; actives 2.5% (n = 76,000); Potency, µM (titrated, usually from 115 µM), most hits filed as inhibitors; note: nearly all actives have a fitted effect of over 65% in size
Target sequence (P08659 whole entry, looked up): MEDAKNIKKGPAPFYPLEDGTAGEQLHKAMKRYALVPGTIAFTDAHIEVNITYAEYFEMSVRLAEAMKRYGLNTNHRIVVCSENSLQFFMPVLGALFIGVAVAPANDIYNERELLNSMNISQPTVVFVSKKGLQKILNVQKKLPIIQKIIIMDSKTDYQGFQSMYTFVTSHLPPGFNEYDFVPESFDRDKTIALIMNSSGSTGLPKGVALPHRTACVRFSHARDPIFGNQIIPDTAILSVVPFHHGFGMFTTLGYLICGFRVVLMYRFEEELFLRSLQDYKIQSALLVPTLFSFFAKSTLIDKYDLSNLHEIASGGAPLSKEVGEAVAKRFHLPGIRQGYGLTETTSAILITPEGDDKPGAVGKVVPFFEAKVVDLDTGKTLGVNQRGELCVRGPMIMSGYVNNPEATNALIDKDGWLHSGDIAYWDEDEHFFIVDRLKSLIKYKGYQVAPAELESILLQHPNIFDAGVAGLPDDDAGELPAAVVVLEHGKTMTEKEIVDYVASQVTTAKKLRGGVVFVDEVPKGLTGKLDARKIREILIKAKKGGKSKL
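Cell-free enzyme assay, 10nM P. pyralis luciferase, luciferin and ATP each at 10uM. Inhibition profiled over a 6-point titration, read as luminescence.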
3T3 cytotox – Cytotoxic Profiling in NIH 3T3 Cell Line of Diverse Libraries Using Quantitative High-Throughput Screening | actives 4.3% (n = 94,000) | Potency, µM (series often up to 96.7 µM), inactives show at the top dose activity change, negative = cytotoxicity, most hits filed as inhibitors | NIH 3T3 viability, CellTiter-Glo ATP luminescence, 48-72 h; note: nearly all actives have a fitted effect of over 55% in size
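First NIH 3T3 cells are plated at 400 cells/well; next compound is pinned in; then plates incubate 48 or 72 hr at 37 °C; finally CellTiter-Glo is added and luminescence read after 10 min.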
GPT2 inh – Primary qHTS assay for inhibitors of Glutamate pyruvate transaminase 2 (GPT2); Recombinant GPT2, coupled pyruvate oxidase/HRP Amplex Red fluorescence; Potency, µM (series often up to 57.7 µM), for the others: at the highest dose activity change, negative = inhibition, usual class: inhibitors; actives 0.25% (n = 100,000); AID 1671188, 2021; note: nearly all actives have a fitted effect of over 60% in size
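Recombinant GPT2 (10ng/uL) with 250uM a-KG and 2mM L-alanine, 30 min at room temperature, in HEPES pH 7.5 buffer. Pyruvate detected by pyruvate oxidase/HRP/Amplex Red fluorescence after 30 min in the dark; AOA (50uM) as positive control.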
NPR1 antag – Natriuretic polypeptide receptor (hNpr1) antagonism - Primary qHTS | Potency, µM (series often up to 46.3 µM), for inactives: at the top dose activity change, negative = inhibition, actives largely listed as inhibitors | HEK293 hNpr1 GloSensor cGMP, ANP-stimulated luminescence | actives 1.6% (n = 76,000); calls by dose curve; note: nearly all actives have a fitted effect of over 60% in size
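HEK293 cells stably expressing human Npr1 and cGMP GloSensor pGS-40F, loaded 2 h with 2% GloSensor reagent, given compound 30 min at room temperature. Luminescence read before and 20 min after 0.1 nM hNppA.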
An asterisk follows results filed as active; i = inactive; ? = inconclusive; . = no result shown; [ ] = another dose, or the depositor's remark. Unless noted, calls come from the whole dose curve; as a rule, active = well fitted curve in the direction sought with a large enough effect; inconclusive = small, poorly fitted or top-dose-only effect, or another doubt; inactive = no such curve, though single readings can be large; an effect the other way counts as inactive or inconclusive. % is set by controls: 0 for no effect and ±100 for the full control effect; potency is the fitted concentration of half-maximal effect.

SMILES | HEK293 tox | Luciferase inh | 3T3 cytotox | GPT2 inh | NPR1 antag
CCOc1ccccc1CN1CCN(c2cc(C)nc(N)n2)CC1CCO (centres undefined) | ? | i | ? | ? | -2.1%
COc1ccc(CN2CCN(c3nc(C)ccc3C#N)CC2CCO)cc1C (centres undefined) | 50.1µM* | i | ? | -3.3%[11.5 µM] | -18.5%
CCc1nn(-c2ccc(OC)cc2)c(Oc2ccccc2F)c1CCC(=O)NCCOC | -15.3% | i | ? | i | 1.2%
CC(C)(C)CC(=O)Nc1nc2c(s1)C[C@@H]1[C@](C)(CO)[C@H](O)CC[C@@]1(C)[C@@H]2CC(=O)O | -3.3%[172 µM] | i | -27.6%[174 µM] | i | 8.5%[70.6 µM]
CC(C)CCN1CCCCC12Cc1ccccc1CNC2=O (centres undefined) | -8.0% | . | 4.0% | -13.3% | .
O=C(NCCc1ccccc1)C1CCCN(Cc2cccc(-c3ccsc3)c2)C1 (centres undefined) | ? | . | 39.8µM* | . | .
Cc1cccc(CC(=O)N2CCC[C@H](n3c(=O)n(Cc4ccccc4)c4cccnc43)C2)c1 | 39.8µM* | i | ? | i | ?
CCC(CC)c1cc([C@H]2CN3CC[C@H]2C[C@@H]3CNC(=O)c2cc(OC)c(OC)c(OC)c2)nc(-c2ccncc2)n1 | 28.2µM* | i | 20µM* | -23.1% | ?
Cn1ncc2c(C(=O)NCc3ccc(F)cc3F)cc(-c3ccc(C(F)(F)F)cc3)nc21 | -2.8% | . | -26.2% | . | .
O=C(c1cn2cc(-c3ccccc3)sc2n1)N1CCOCC1 | 89.1µM* | . | ? | -0.5%[88.5 µM] | .
CCc1cccc2c(C(CC(=O)NCCc3ccccc3)c3cccc4c3OCO4)c[nH]c12 (centres undefined) | 17.8µM* | ? | 17.8µM* | -20.4% | -19.7%
F[C@@H]1CN(C2CCOCC2)C[C@@H]1OCc1nc2ccccc2o1 | -23.9%[172 µM] | i | -14.3%[138 µM] | i | -8.1%[70.6 µM]
O=C(C1CCCN(Cc2cccc(-c3ccsc3)c2)C1)N1CCOCC1 (centres undefined) | ? | . | ? | i | .
CC(=O)NC1CCN(c2nccc(Nc3ccc(C)cc3)n2)CC1 | ? | . | ? | i | .
O=C(NCc1ccc(F)cc1)c1nc(-c2ccc(F)cc2)c2ccccn12 | ? | i | -17.8% | -5.8% | 3.5%
Cc1csc(CN(C)C(=O)CC(c2ccccc2)c2ccc3c(c2)OCO3)n1 (centres undefined) | 44.7µM* | 31.6µM* | -23.0% | 3.9% | -30.5%
COc1cc(-c2nc(CN3CCCC(CN)C3)c(C)o2)cc2c1OCO2 (centres undefined) | 39.8µM* | i | ? | ? | -3.5%
CCOc1ccc(CC(=O)N2CCN(c3cc(-c4cccs4)[nH]n3)CC2)cc1OCC | 44.7µM* | i | 28.2µM* | i | -1.2%
COc1cc(C(=O)NC2CCN(c3cc(-c4ccc(F)cc4)[nH]n3)CC2)cc(OC)c1OC | ? | i | -21.6% | -1.9% | 4.0%
Cn1nc(-c2ccncc2)cc1NC(=O)c1ccc(C(F)(F)F)cc1 | 11.2µM* | . | ? | -3.9% | .
COc1ccccc1-c1cccc(CN2CCC(NC(=O)c3ccccc3Cl)CC2)c1 | 79.4µM* | . | ? | -1.5% | .
Cc1ccc(N2C(=S)N[C@H]3[C@@H](O)[C@H](O)C[C@@H](C(=O)NCc4cccs4)[C@H]32)cc1Cl | 79.4µM* | ? | ? | 1.1% | -2.2%
CCCC(=O)N1CCC(Oc2cnc3c(ccn3-c3cncnc3)c2)CC1 | ? | i | 10µM* | 0.7%[88.5 µM] | 3.9%[70.6 µM]

Screening results: PubChem BioAssay, National Center for Advancing Translational Sciences (NCATS)
